From PubChem BioAssay AID2284173 (EPA ToxCast)
Active and inactive are the calls of the source. Rule for the calls: active = hit-call score of the fitted dose curve at least 0.9, where 1 is the maximum; inactive = score below 0.9.

test system: rat KATP Antagonism, gene 24521; experiment: ERF_FR_IC_rKCNJ1: Eurofins (ERF) Potassium Ion Channel Mass Spectrometry Ligand Binding LeadHunter Assay for rat KATP Antagonism
Description: ERF_FR_IC_rKCNJ1 is a biochemical, single-readout assay that uses extracted gene-proteins in a cell-free assay. Measurements were taken 1 hour after chemical dosing in a 96-well plate. See KATP Rat Potassium Ion Channel Binding (Antagonist Radioligand) Assay, Cerep.ERF_FR_IC_rKCNJ1 is an assay component calculated from the ERF_FR_IC_rKCNJ1 assay. It is designed to measure radioligand binding using a type of binding reporter as detected by scintillation counting with radiometry technology.Data from the assay component ERF_FR_IC_rKCNJ1 was analyzed at the assay endpoint, ERF_FR_IC_rKCNJ1, in the positive analysis fitting direction relative to DMSO as the negative control and baseline of activity. Using a type of binding reporter, loss-of-signal activity can be used to understand changes in binding as they relate to gene KCNJ1. To generalize the intended target to other relatable targets, this assay endpoint is annotated to the ion channel intended target family, where the subfamily is voltage gated (Potassium).
Rat cells are incubated for 60 minutes at room temprature with Glibenclamide (0.07 nM) as ligand and Glibenclamide-d3 (30nM) as control inhibitor. Test Sample Requirements: Minimum for 1) Screen: 60 ul of 10 mM stock -OR- 1 mg (pre-weighed) for 10 uM final testing. 2) Dose Response: 90 ul of 10 mM stock -OR- 1 mg (pre-weighed) for a top concentration at 10 uM.

Compound | AC50
O=C(/C=C/c1ccc(O)cc1)CC(=O)/C=C/c1ccc(O)cc1 | 880 nM (active)
